mHTT CaM bind – mutant huntingtin-calmodulin interaction inhibitors – biochemical, AlphaScreen, primary screen | inhibition, % at 15 µM | hit rate 3.6% among 190,000 | AlphaScreen His-mHTT/GST-CaM binding, luminescence | AID 1671202, 2021 | P42858
Pf apPOL block – Pf-apPOL inhibitors, biochemical, fluorescence; Plasmodium falciparum apicoplast DNA polymerase (apPOL); Recombinant Pf-apPOL, molecular beacon fluorescence, 1.5 h; inhibition, % at 10 µM; hit rate 0.25% among 210,000
Of the large screens only hits and unclear results are named; the others gave an inactive call. Compounds with a hit are over-represented: about 3.5% of the library has one in this group of screens. No stated cut-off is given here; in the data, active means inhibition above about 50%; inactive means the rest.

COc1cccc(CNC(=O)C2c3ccccc3CC(=O)N2C)c1 (stereo unspecified)	none
CNC(=O)C1CC(=O)N(c2ccc(OC)cc2)C1 (stereo unspecified)	none
Cc1ccc(C)c(S(=O)(=O)Nc2ccc3oc4c(c3c2)CCCC4)c1	none
Cc1ccc(C2=NN(C(=O)CN3CCOCC3)C(c3ccccc3C)C2)cc1C (stereo unspecified)	mHTT CaM bind 51
Cc1nc(-c2cccnc2)nc2c1CCC(=O)N2CCN(C)C	none
CCOc1ccc(-n2c(SC(CC)C(=O)N(CC)CC)nc3n[nH]c(C)c3c2=N)cc1 (stereo unspecified)	mHTT CaM bind 52
CC(=O)C1=C(C)NC(SCC(=O)c2cccc([N+](=O)[O-])c2)=C(C#N)C1c1cccc(C)c1 (stereo unspecified)	mHTT CaM bind 62
Oc1oc(-c2ccccc2F)nc1C=Nc1cccc(Cl)c1	Pf apPOL block 72
COc1cc(C(CCN2CCOCC2)c2c(OC)cc(OC)c3c(-c4ccccc4)cc(=O)oc23)cc(OC)c1OC (stereo unspecified)	mHTT CaM bind 75
O=C(CSc1nc2ccc([N+](=O)[O-])cc2[nH]1)c1ccc(Br)cc1	none
Cc1cc(NC(=O)c2ccccc2)cc(C)c1O	none
O=C(Nc1ccccc1CO)c1ccc(Cl)c(Cl)c1	none
CCC1SC(CC)C(=O)N(CC(=O)Nc2ccccc2)C1=O (stereo unspecified)	none
COc1ccccc1/C=C1\SC(=O)N(c2ccc(Cl)cc2)C1=O	none
O=C(Nc1nc(-c2ccccn2)cs1)c1ccc([N+](=O)[O-])o1	mHTT CaM bind 74
N#CC1=C(N)N(c2ccc(Br)cc2F)C2=C(C(=O)CCC2)C1c1cccs1 (stereo unspecified)	mHTT CaM bind 54
COc1ccc(C2=NC3(CCCCC3)N(CC(=O)Nc3cccc(Cl)c3)C2=O)cc1	none
Cn1nc(C(=O)NCc2ccccc2)c2c1CCN(C(=O)c1ccccc1)C2	none
CC(C)n1c(=O)c(NCc2ccc(F)c(Cl)c2)nc2ccncc21	mHTT CaM bind 87
CCc1ccc(CNC(=O)C2CCN(c3cc(=O)n(C)c(=O)n3CC)CC2)cc1	none
COc1ccc(NS(=O)(=O)c2cccc(C(=O)Nc3cccc(C(=O)O)c3)c2)cc1	none
CNC(=O)N1CCc2c(c(-c3nc(Cc4ccccc4)no3)nn2C)C1	none
CC(C)Cn1cc2c3c(cccc31)CN(C(=O)c1ccccn1)CC2	mHTT CaM bind 88
N#C/C(=C\c1ccc(I)o1)c1nc2ccccc2[nH]1	none
CCOc1ccc(C2=NC3(CCN(CC)CC3)NC(c3ccccc3O)C2)cc1 (stereo unspecified)	none
CC1(C)CC(=O)C2=C(C1)N(c1c(F)cccc1F)C(N)=C(C#N)C2c1cccnc1 (stereo unspecified)	none
O=C(N1CCC(n2nc(-c3ccsc3)ccc2=O)CC1)C1(c2ccccc2)CC1	none
O=C1S/C(=C\c2cccs2)C(=O)N1Cc1ccc(Cl)cc1	none
O=C(Cn1cnc2c(oc3ccccc32)c1=O)N1CCc2ccccc2C1	none
Fc1ccc(Cn2cccc2-c2nc(-c3ccncc3)no2)cc1	none
COc1ccccc1CC(=O)N1CC2CC1CC2NC(=O)c1ccccc1 (stereo unspecified)	none
O=C1C=CC(=Nc2ccc(Br)cc2)C=C1	mHTT CaM bind 87.0
Cc1nccn1CC(=O)N1CCCC2(C1)Nc1ccccc1NC2=NCc1ccccc1 (stereo unspecified)	none
COc1ccc(S(=O)(=O)N2CCC(c3cc4n(n3)CCCN(C)C4=O)CC2)cc1	none
CN1CCN(C(=O)c2ccc(SCc3cccnc3)c([N+](=O)[O-])c2)CC1	none
O=C(NCc1ccc2c(c1)OCO2)c1ccc2nc(-c3ccccn3)c(-c3ccccn3)nc2c1	Pf apPOL block 61
CCN(C(=O)c1cc2ccccc2oc1=O)C1CCCCC1	none
COc1cc(C(=O)NC(C)c2nc3ccccc3[nH]2)cc(OC)c1OC (stereo unspecified)	none
CCOc1cc(-c2ccc(SC)cc2)cc(=O)c2c(C)oc(C)c12	mHTT CaM bind 70
Cc1nc2cccc(-c3cc(-c4ccccc4O)[nH]n3)c2o1	mHTT CaM bind 67
NC(=O)c1ccccc1NC(=O)c1ccccc1[N+](=O)[O-]	none
CCC(C)c1ccc(-c2csc(N)n2)cc1 (stereo unspecified)	none
Cc1ccc2nc(/C(C#N)=C/c3cccc(Br)c3)[nH]c2c1	none
CN(CC(=O)Nc1nc(-c2ccco2)cs1)c1nc2ccccc2s1	mHTT CaM bind 77
COc1ccc(/C=C2\NC(=O)N(CC(=O)Nc3cccc(C)c3)C2=O)cc1Br	none
COc1ccc(Nc2nc(Cl)nc(NC(C)C)n2)cc1	none
N#CC1=C(N)N(c2ccc(Br)cc2F)C2=C(C(=O)CCC2)C1c1ccsc1 (stereo unspecified)	none
COc1cccc(N2CC(C(=O)O)CC2=O)c1 (stereo unspecified)	none
Cc1ccc(C2C3CCCC=C3C(C#N)=C(N)C2(C#N)C#N)cc1 (stereo unspecified)	none
CC(=O)NC(c1ccc(N(C)C)cc1)c1cc(Cl)c2cccnc2c1O (stereo unspecified)	mHTT CaM bind 96.0
Cc1c(C)n(CC(O)CN2CCCCCC2)c2ccccc12 (stereo unspecified)	none
Cc1oc2c3c(ccc2c(=O)c1-c1ccccc1)OCN(CC1CCCO1)C3 (stereo unspecified)	none
O=C(CN1CCN(C(=O)c2ccco2)CC1)Nc1c2c(nc3c1CCC3)CCCC2	none
O=C(O)CC1SC(c2ccc3c(c2)OCO3)=NC1=O (stereo unspecified)	Pf apPOL block 51.8 (no result: mHTT CaM bind)
Cc1scc2nc(C(=O)Nc3ccccc3)nc(N3CCCC3)c12	none
O=C(NCc1cccc(F)c1)N1CCC(Nc2cccnc2)C1 (stereo unspecified)	none
Cc1oc2c3c(ccc2c(=O)c1-c1ccccc1)OCN(Cc1ccccn1)C3	mHTT CaM bind 69
COCCn1cnc2sc(C(=O)Nc3cccc(C(F)(F)F)c3)c(C)c2c1=O	none
CSc1ccccc1C(=O)N1CCC(n2cnc3cc(C(F)(F)F)ccc32)CC1	mHTT CaM bind 82
Cc1cc2c(C)[nH]c(=O)nc2o1	none
Cc1nc(C)c(-c2nnc(NC(=O)CCOc3ccccc3)o2)s1	mHTT CaM bind 64
Cn1ncc(N2CCCC(C(=O)NCCCc3ccccc3)C2)cc1=O (stereo unspecified)	none
O=C(CN1C(=O)S/C(=C\c2ccc(Br)cc2)C1=O)Nc1ccc(O)cc1	mHTT CaM bind 52
Cc1c(C(=O)O)cccc1-c1ccc(/C=C/[N+](=O)[O-])o1	none
Cc1ccccc1NS(=O)(=O)c1cccc2cccnc12	none
CC1(C)S[C@@H]2[C@H](NC(=O)COc3ccccc3)C(=O)N2[C@H]1C(=O)OCc1cccc2cccnc12	mHTT CaM bind 51
Cc1ccc2[nH]cc(CCNC(=O)CC3CCN(C(=O)c4ccccc4Cl)CC3)c2c1	mHTT CaM bind 79
Cc1ccc(C)c(NC(=O)CSc2cccc3cccnc23)c1	none
CCn1c(N2CCC(C(=O)N3CCN(c4ccccn4)CC3)CC2)cc(=O)n(C)c1=O	mHTT CaM bind 53
O=C(O)CCc1nc(-c2ccccc2)c(-c2ccccc2)o1	none (no result: mHTT CaM bind)
Cc1ccc(Cl)cc1NC(=O)CC(NCCCOC(C)C)C(=O)O (stereo unspecified)	none
Clc1cccc(C2Nc3cccc4cccc(c34)N2)c1	mHTT CaM bind 82.5 (no result: Pf apPOL block)
N=C1S/C(=C\c2ccco2)C(=O)N1c1nonc1N	mHTT CaM bind 93.0
COc1cccc(NC(=O)N2CCC(N3CCN(Cc4cccc(C)c4)C3=O)CC2)c1	none
COc1cc(/C=C(\C#N)c2nc3ccccc3[nH]2)cc(OC)c1O	none
COc1cc(OC)cc(C(=O)N2CCCC(c3ccnc(Nc4ccccc4F)n3)C2)c1 (stereo unspecified)	none
CCC(CC)C(=O)N1CCc2ccccc21	none
CC(C)(C)SCC(=O)c1ccc2c(c1)CCC(=O)N2	none (no result: mHTT CaM bind)
Clc1ccc(SCCCCN2CCOCC2)cc1	none
COc1ccc(-c2cc(C(F)(F)F)n3nc(C(=O)O)c(Cl)c3n2)cc1	mHTT CaM bind 64.0

Assay outcomes as filed in PubChem.
